Only some compounds are listed: those with a hit (about 21% of all), similar ones and a draw of the others.
CHX counter – counter-screen for Shiga toxin inhibitors: cycloheximide protein synthesis inhibition | cell reporter, cycloheximide protein synthesis inhibition counterscreen | max response, % | 12% of 300,000 active; in the data active means max response mostly above about 13%, no sharp cut-off; inactive means mostly below about 14%; further: read at 38.3 µM for the half of the compounds with a filed dose; 0% is about no effect
NS1 function inh – influenza NS1 inhibition; Potency, µM (series often up to 46.1 µM), inactives show at the top dose activity, positive = more growth; 0.4% of 270,000 active; AID 2326; calls by dose curve; further: potency means the concentration at half of the fitted maximal effect; actives are rising curves; nearly all actives have a fitted effect of over 50% in size
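Compounds were scored for reversing the slow growth caused by influenza A NS1 in S. cerevisiae, measured by optical density at 600 nm. Assay medium contained 2% galactose at pH 6.0; NS1-free yeast of the same strain were the positive control.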
Shiga inhibitor – blocks Shiga toxin action in Vero cells | AID 2315 | Vero cells, Shiga toxin protein synthesis inhibition reporter | inhibition, % at 38.7 µM | 9.2% of 290,000 active; in the data active means inhibition mostly above about 28%, no sharp cut-off; inactive means mostly below about 43%; further: 0% is about no effect
SARS PLpro yeast – inhibitors of SARS-CoV papain-like protease in yeast; S. cerevisiae expressing SARS-CoV PLpro, growth rescue; Potency, µM (series often up to 32.9 µM), for the others: at the top dose activity, positive = growth rescue, usual class: activators; 0.19% of 330,000 active; AID 485353; calls by dose curve; further: potency means the concentration at half of the fitted maximal effect; 0% is about no effect; nearly all actives have a fitted effect of over 55% in size
Pf growth 96h – P. falciparum growth inhibition at 96 hour, primary screen for plastid delayed-death inhibitors. P. falciparum luciferase reporter growth, 96 h. Potency, µM (doses to about 28.7 µM), for inactives: at the highest dose activity change, negative = inhibition, most hits filed as inhibitors. 6.9% of 320,000 active. AID 504834; further: potency means the concentration at half of the fitted maximal effect; on the % scale 0 is the no-effect control and ±100 the full control effect
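Infected RBCs, 2% Hct / 0.05% parasitemia final; luciferase-reporter P. falciparum; cpd 96 h, 37 C, 5% CO2; luciferase detection reagent; luminescence.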
Pf growth 48h – P. falciparum growth inhibition at 48 hours (one generation). P. falciparum luciferase growth in erythrocytes, 48 h. Potency, µM (series often up to 28.7 µM), inactives show at the top dose activity change, negative = inhibition, actives largely listed as inhibitors. 5.9% of 310,000 active. AID 504832; further: potency means the concentration at half of the fitted maximal effect; on the % scale 0 is the no-effect control and ±100 the full control effect
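Luminescence readout; reporter = integrated firefly luciferase in P. falciparum. RBC culture at 2% hematocrit, 0.1% parasitemia final, 37 C/5% CO2; decreased signal taken as growth inhibition.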
Numbers without * were called inactive; i = inactive; ? = inconclusive; / = no result given; + = active, no number; [ ] = another dose, or the depositor's remark. Unless noted, the call rests on the fitted dose curve; in most records, active means well fitted inhibition curve with a large enough effect; inconclusive means small, poorly fitted or top-dose-only effect, or another doubt; inactive means no such curve, though single readings can be large or run the other way.

SMILES	CHX counter	NS1 function inh	Shiga inhibitor	SARS PLpro yeast	Pf growth 96h	Pf growth 48h
Cc1ccc(S(=O)(=O)N2CCCCC2)cc1C(=O)N(CCc1ccccc1)Cc1ccccc1	/	/	/	-4%	9.3µM*	13µM*
COc1cc(OC)cc(-c2nnc(SCC(=O)N3CCOCC3)o2)c1	-3	-15%	-4	?	3%	3.7µM*
CCN1CCc2c(C#N)c(N3CCOCC3)nc(NCc3ccccc3)c2C1	-6	-2%	-11	2%	18%	/
Cc1ccc(C)c(S(=O)(=O)N2CCN(C(=O)Cc3c(F)cccc3Cl)CC2)c1	/	/	/	-4%	-8%	?
CC(C)[C@H](NC(=O)[C@@H]1Cc2ccccc2CN1)C(=O)Nc1ccc2c(c1)OCO2	23*	1%	37	-4%	?	?
CCOC(=O)C1CCN(Cc2ccc(OCc3ccccc3)c(OC)c2)CC1	9	-10%	-1	26%	?	4%
O=C(CSc1nc2[nH]ncc2c(=O)[nH]1)NCc1ccccc1	1	5%	-5	3%	24%	0%
O=C1Nc2ccccc2C1(O)C/C(=N/O)c1ccccc1 (stereo unspecified)	-3	/	-9	0%	53%	5%
COc1ccc(-c2noc(-c3ccoc3C)n2)cc1	59*	-8%	56*	15%	?	157%
CCC(NC(=S)NCc1ccc(F)cc1)c1ccccc1 (stereo unspecified)	-3	-36%	21	1%	?	6.6µM*
Cc1ccc(NC(=O)N2N=C(c3ccc(F)cc3)CC2c2ccc(F)cc2)cc1 (stereo unspecified)	8	14%	14	2%	0%	?
CCN(CC)S(=O)(=O)c1ccc(-c2nnc(SCC(C)=O)o2)cc1	-1	5%	11	3%	?	/
O=C(CNc1cccc(S(=O)(=O)N2CCCC2)c1)Nc1ccc(C(F)(F)F)cc1	/	/	/	10%	1.9µM*	4.1µM*
CCCNC(=O)C(Cc1ccc(I)cc1)NC(=O)c1ccc2ccccc2n1 (stereo unspecified)	/	/	/	-30%	-2%	?
COCCNC(=S)N(CCc1c(C)[nH]c2ccc(C)cc12)Cc1ccco1	11	/	-22	-1%	?	?
Brc1ccccc1OCCOc1cccc2cccnc12	16*	-6%	68*	-16%	-16%	82%
CC1CCN(C(=O)Cn2cnc3c(cnn3C(C)(C)C)c2=O)CC1	56*	/	93*	1%	i	194%
O=C(NCCn1cccn1)C1CCC(=O)N(CCc2ccccc2)C1 (stereo unspecified)	-6	16%	7	2%	13µM*	6%
COc1cccc(NC(=O)c2nc3ncccn3n2)c1	48*	-3%	65*	/	?	118%
O=C(c1cnn2ccccc12)N1CCN(C2CCCCC2)CC1	9	-3%	2	8%	-50%	/
COc1cc(Cc2nccc3cc(OC)c(OC)cc23)c(NC(C)=O)cc1OC	1	?	6	5%	0%	-19%
CC(C)[C@H](NC(=O)c1ccco1)C(=O)N(C)Cc1ccc(C(F)(F)F)cc1	9	-11%	-11	1%	4%	-4%
N=c1ccn(Cc2ccc(Cl)c(Cl)c2)cc1	12	-11%	-5	-3%	-33%	0.59µM*
C/C(=N/NC(=O)c1ccccc1)C(=O)O	42*	-5%	74*	-1%	?	14%
O=C(O)CCC(=O)Nc1ccc(-n2ccc(C(F)(F)F)n2)cc1	25*	1%	42*	-1%	58%	1.7µM*
SMILES	CHX counter	NS1 function inh	Shiga inhibitor	SARS PLpro yeast	Pf growth 96h	Pf growth 48h
CN(C)CCN(C(=O)c1ccc2c(c1)OCCO2)c1nc2cc3c(cc2s1)OCO3	55*	12%	71	1%	5%	-2%
COc1ccc2cc3cc(C(=O)NC4CC4)sc3nc2c1	48*	-20%	57*	0%	-19%	21%
O=C(Nc1ccc(Br)cc1)c1cccc(N2C(=O)C3C4CCC(C4)C3C2=O)c1 (stereo unspecified)	9	7%	-34	-7%	-7%	-7%
COc1ccccc1NC(=O)c1cc(=O)[nH]c2ccccc12	2	5%	/	-2%	23%	-16%
COc1ccc(-n2c(SCC(=O)Nc3cccc4ccccc34)nc(O)cc2=O)cc1	-2	25%	17	0%	0.29µM*	2.1µM*
C=CCOc1ccccc1CNCc1cccnc1	4	-10%	-15	3%	32%	1%
COc1ccc(C)cc1S(=O)(=O)NNc1nc(C)cc(C)n1	/	/	/	0%	/	/
Cc1cc2ccccn2c1C(=O)Nc1ccc(Cl)cc1	18*	13%	73*	-5%	158%	152%
Cc1cc(C)c(NC(=O)CN(CC(=O)O)CC(=O)O)c(C)c1Br	/	/	/	/	3.4µM*	-23%
CCOC(=O)Cc1c(C)nc2cc(-c3ccc(Cl)cc3)[nH]n2c1=O	5	1%	17	0%	?	19%
CCCC(=O)Nc1sc2c(c1C#N)CCCCC2	37*	-8%	47*	-15%	7%	101%
COc1ccc(-c2nn3c(=O)c(C)nnc3s2)cc1	28	0%	54*	-1%	?	?
O=C(CCCCCN1C(=O)c2cccc3cccc(c23)C1=O)NC1CCS(=O)(=O)C1 (stereo unspecified)	38	0%	41	0%	?	?
COc1c(/C=N/NC(=O)c2ccncc2)c(CCN(C)C(C)=O)cc2c1OCO2	1	3%	7	-2%	0%	29%
CCOC(=O)c1ccc(Oc2nc(NC)nc(OC)n2)cc1	-1	-20%	-3	-7%	1%	13µM*
CCN1CCN(Cc2ccc(NC(=O)c3cc(NC(=O)c4ccno4)cc(OC)c3)cc2C(F)(F)F)CC1	-8	-1%	-10	-2%	0.83µM*	?
CCN(Cc1ccccc1)S(=O)(=O)c1ccc(C(=O)N(CCCN(C)C)c2nc3cc4c(cc3s2)OCCO4)cc1	/	/	/	2%	?	?
CCOCCCN(C)C1CCN(C(=O)c2oc3ccccc3c2NC(=O)Cc2ccc(F)cc2)CC1	-5	1%	-3	-10%	36%	?
CCOC(=O)c1nn(-c2ccc(Cl)cc2C)ccc1=O	-3	-6%	-9	5%	-8%	-1%
COc1ccc(-c2c(C3C4C=CCCC4(C)C(=O)N3Cc3ccccc3)ccc3ccccc23)cc1 (stereo unspecified)	103*	/	+	/	/	/
COCCn1nnnc1CN1C2CCCC1CC(NC(C)=O)C2 (stereo unspecified)	-5	2%	-3	4%	13µM*	29%
CCCOc1ccc(-c2nnn(CC(=O)N3CCC(C)CC3)n2)cc1	10	-2%	-14	-15%	-5%	/
COCCNc1oc(-c2ccc(Cl)cc2)nc1C#N	38*	-7%	70*	4%	?	58%
Cc1ccccc1Nc1nc(N)nc(COc2ccc(C#N)cc2)n1	-6	/	-11	1%	-26%	-10%
CCOC(=O)N1CCN(c2ccc(N3C(=O)CCCC3=O)cc2[N+](=O)[O-])CC1	-5	/	-14	1%	-14%	-16%
CN1C(=O)N(CC(=O)N2CCN(S(=O)(=O)c3ccc4c(c3)CCC4)CC2)C(=O)C12CCCCC2	/	/	/	-4%	35%	3%

Bioassay records from PubChem.
